# Results filed as inconclusive are left out. Activity calls are given as the source filed them. How the source made its calls: active means hit-call score of the fitted dose curve at least 0.9, where 1 is the maximum; inconclusive means response in the unintended direction; inactive means score below 0.9.
# Key:
# [1] = CCTE_Deisenroth_AIME_96WELL_CTox_Active: Cytotoxicity Assessment (CTOX) in CCTE's 96-well Estrogen Receptor Transactivation Assay with AIME metabolic competence (metabolism positive), Deisenroth Lab (AID 2284028)
# Outline: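 Cytotoxicity in VM7Luc4E2 breast cells after 24 h exposure to medium from a 2 h metabolic pre-incubation with induced rat hepatic S9 in alginate microspheres; fluorescent live-cell protease readout, 10-point series 0.002–200 uM, n=4.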
# [2] = CCTE_Deisenroth_AIME_96WELL_CTox_Inactive: Cytotoxicity Assessment (CTOX) in CCTE's 96-well Estrogen Receptor Transactivation Assay without AIME metabolic competence (metabolism negative), Deisenroth Lab (AID 2284029)
# Outline: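 Cytotoxicity in VM7Luc4E2 breast cells was scored as loss of fluorescent signal from a live-cell protease substrate 24 h after exposure, using bidirectional curve fitting. Test media came from a 2 h metabolism-negative pre-incubation (alginate-water, no hepatic S9) of compounds at 0.002-200 uM, with at least four replicates.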
structure (smiles),measurement,setting,value
COc1ccc(C(c2ccc(OC)cc2)C(Cl)(Cl)Cl)cc1,AC50,[1],102 µM (active)
same,AC50,[2],72.4 µM (active)
CCCCOC(=O)c1ccccc1C(=O)OCCCC,outcome,[1],inactive
CCCCC(CC)COC(=O)c1ccccc1C(=O)OCC(CC)CCCC (stereo unspecified),outcome,[1],inactive
same,outcome,[2],inactive
Oc1ccccc1-c1ccccc1,outcome,[2],inactive

# Reference: PubChem BioAssay (EPA / NIEHS)
